Consider seven molecules from PubChem BioAssay (Tox21).

Test [1] can be described thus: qHTS assay to identify small molecule antagonists of the sonic hedgehog signaling (Shh) pathway (AID 1259369). Note: nearly all actives have a fitted effect of over 45% in size. Note: potency is the fitted concentration of half-maximal effect. An outline of the steps: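 3T3Gli1-Luc, conditioned-medium-stimulated, 24hr cpd, 37C/5% CO2; Gli1-driven firefly Luc luminescence after 30min RT with luciferase reagent. Cells plated 4hr before cpd.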
(In general: In qHTS, concentration-response curves come from the screen itself.)

Test [2] deals with Estrogen receptor beta (Homo sapiens) (UniProt Q92731). As to the kind of experiment: qHTS assay to identify small molecule agonists of the estrogen receptor beta (ER-beta) signaling pathway (AID 1259377; active = well fitted activation curve with a large enough effect in the signal ratio in the repeat runs, not every such curve was filed as active; the % refers to the signal ratio). The gist of the method: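 Beta-lactamase reporter readout: fluorescence of LiveBLAzer B/G FRET substrate after 2 h at room temperature, following 16 h compound treatment of ER-beta-UAS-bla HEK293T cells at 37C in 2% charcoal-stripped FBS medium.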
Estrogen receptor beta (Homo sapiens), sequence (Q92731 whole entry, looked up): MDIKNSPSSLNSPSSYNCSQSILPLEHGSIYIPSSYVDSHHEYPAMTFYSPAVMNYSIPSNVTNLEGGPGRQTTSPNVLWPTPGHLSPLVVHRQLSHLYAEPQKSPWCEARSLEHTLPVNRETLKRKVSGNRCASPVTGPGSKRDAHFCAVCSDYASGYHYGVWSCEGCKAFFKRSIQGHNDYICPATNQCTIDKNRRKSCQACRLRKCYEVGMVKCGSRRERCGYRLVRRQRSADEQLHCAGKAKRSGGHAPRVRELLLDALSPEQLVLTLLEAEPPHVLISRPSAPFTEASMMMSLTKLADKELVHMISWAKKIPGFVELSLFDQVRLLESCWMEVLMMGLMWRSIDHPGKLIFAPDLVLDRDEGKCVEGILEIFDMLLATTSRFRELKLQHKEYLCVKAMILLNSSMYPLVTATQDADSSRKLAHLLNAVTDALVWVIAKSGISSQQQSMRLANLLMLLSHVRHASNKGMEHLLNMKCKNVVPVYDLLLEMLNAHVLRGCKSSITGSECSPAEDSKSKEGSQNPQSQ

Test [3] shares this target. Briefly: qHTS assay to identify small molecule antagonists of the estrogen receptor beta (ER-beta) signaling pathway (AID 1259378; active = well fitted inhibition curve with a large enough effect in the signal ratio in the repeat runs, not every such curve was filed as active; the % refers to the signal ratio; note: potency is the fitted concentration of half-maximal effect). The gist of the method:
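Antagonist mode: compounds added to beta-lactamase reporter HEK293T ER-beta-UAS cells stimulated with E2 (1nM final), 16 hr at 37C. LiveBLAzer B/G FRET substrate, 2 hours room temperature, fluorescence read-out.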

The nature of test [4]: qHTS assay to identify small molecule agonists of the androgen receptor (AR) signaling pathway in the presence of an antagonist - cell viability counter screen (AID 1259379; active = well fitted curve in the direction sought with a large enough effect in the repeat runs; an effect the other way counts as inactive or inconclusive; note: nearly all actives have a fitted effect of over 25% in size; note: potency is the fitted concentration of half-maximal effect;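 for activity change, negative = cytotoxicity: MDA-kb2 human breast cancer cells carrying an MMTV luciferase reporter; series mostly up to about 92 µM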). The gist of the method: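 Cells: MDA-kb2 (MMTV-luc, AR and GR elements), 3,000/well, 5 hr settle. Added: nilutamide 3.0uM final, then compounds (15 conc.). Incubation: 16 hr, 37C, no CO2. Read-out: CellTiter-Fluor, 1 hr, fluorescence.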

Test [5] is described as follows: qHTS assay to identify small molecule agonists of the estrogen receptor beta (ER-beta) signaling pathway - cell viability counter screen (AID 1259380; active = well fitted curve in the direction sought with a large enough effect in the repeat runs; an effect the other way counts as inactive or inconclusive; note: nearly all actives have a fitted effect of over 30% in size; note: potency is the fitted concentration of half-maximal effect). The gist of the method: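 HEK293T ER-beta-UAS-bla; 2% CS-FBS; 6 hr pre-plate, 16 hr cpd at 37C/5% CO2; LiveBLAzer read first, then CellTiter-Glo 30 min RT, luminescence.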
The nature of test [6]: qHTS assay to identify small molecule antagonists of the estrogen receptor beta (ER-beta) signaling pathway - cell viability counter screen (AID 1259382; active = well fitted curve in the direction sought with a large enough effect in the repeat runs; an effect the other way counts as inactive or inconclusive; note: nearly all actives have a fitted effect of over 55% in size; note: potency is the fitted concentration of half-maximal effect;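 for activity change, negative = cytotoxicity: HEK293T cells carrying ER-beta-UAS-bla reporter stimulated with estradiol; series mostly up to about 92 µM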). An outline of the steps: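 Cells: ER-beta-UAS-bla HEK293T, 2,000/well, 2% CS-FBS, 6 hr settle. Cpd + E2 (1nM final), 16 hr, 37C/5% CO2. Bla FRET substrate 2 hr RT, then CellTiter-Glo 30 min RT, luminescence.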
For test [7], the target named is Estrogen receptor (Homo sapiens) (UniProt P03372). As to the kind of experiment: qHTS assay to identify small molecule agonists of the estrogen receptor alpha (ER-alpha) signaling pathway in the presence of an antagonist (AID 1259383). Note: top concentration of the series differs between compounds; nearly all actives have a fitted effect of over 15% in size. The gist of the method: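 VM7Luc4E2, endog. ER-alpha + 4×ERE-luc; charcoal-stripped FBS, phenol red-free, 5 d; 24hr plating; +10.0nM ICI-182,780 (final); cpds 15 conc, 22hr, 37C/5% CO2; ONE-Glo luminescence.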
Estrogen receptor (Homo sapiens), sequence (P03372 whole entry, looked up): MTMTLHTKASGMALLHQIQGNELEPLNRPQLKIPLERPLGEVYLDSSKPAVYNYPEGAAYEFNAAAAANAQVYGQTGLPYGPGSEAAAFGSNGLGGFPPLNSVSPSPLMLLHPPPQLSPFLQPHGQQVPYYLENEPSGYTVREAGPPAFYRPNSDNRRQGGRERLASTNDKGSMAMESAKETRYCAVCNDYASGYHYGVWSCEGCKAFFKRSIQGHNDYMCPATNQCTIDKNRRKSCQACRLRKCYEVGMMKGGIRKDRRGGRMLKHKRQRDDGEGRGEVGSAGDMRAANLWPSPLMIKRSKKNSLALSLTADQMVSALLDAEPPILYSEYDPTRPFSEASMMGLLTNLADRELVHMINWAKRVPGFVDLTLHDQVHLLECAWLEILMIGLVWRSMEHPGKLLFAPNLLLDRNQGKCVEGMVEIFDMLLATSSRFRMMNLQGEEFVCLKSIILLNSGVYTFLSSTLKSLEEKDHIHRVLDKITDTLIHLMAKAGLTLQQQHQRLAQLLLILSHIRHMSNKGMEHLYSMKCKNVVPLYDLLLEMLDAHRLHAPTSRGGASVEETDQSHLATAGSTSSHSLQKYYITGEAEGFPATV

A short description of test [8]: qHTS assay to identify small molecule agonists or antagonists of the thyroid stimulating hormone receptor (TSHR) signaling pathway - wild type cell line counter screen (AID 1259384). Note: potency is the fitted concentration of half-maximal effect. An outline of the steps: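 Counter screen in untransfected Hek293: compounds (15-point titration, triplicate) plus phosphodiesterase inhibitor Ro20-1724 added after 18 h plating; 30 min RT. Intracellular cAMP via competitive d2/cryptate immunoassay, 1 h incubation.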

Test [9] concerns the target Thyrotropin receptor (Homo sapiens) (UniProt P16473). Briefly: qHTS assay to identify small molecule antagonists of the thyroid stimulating hormone receptor (TSHR) signaling pathway (AID 1259385). Note: nearly all actives have a fitted effect of over 20% in size. Note: potency is the fitted concentration of half-maximal effect. An outline of the steps:
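Antagonist mode: compound-treated TSHR-expressing HEK293 cells were stimulated with 1.5 ng/mL TSH (final) in presence of Ro20-1724 for 30 min at RT. HTRF cAMP detection after 1 h; each compound tested at 15 concentrations, triplicate.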

The target in test [10] is Progesterone receptor (Homo sapiens) (UniProt P06401). Briefly: qHTS assay to identify small molecule agonists of the progesterone receptor (PR) signaling pathway (AID 1346784). Note: nearly all actives have a fitted effect of over 30% in size. Note: potency is the fitted concentration of half-maximal effect. The gist of the method: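 HEK 293T PR-UAS-bla reporter cells, 2% charcoal-stripped FBS; 6 hr settle at 37C/5% CO2, compound (DMSO) 16 hr, LiveBLAzer B/G FRET substrate 2 hr RT, fluorescence intensity read.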
Progesterone receptor (Homo sapiens), sequence (P06401 whole entry, looked up): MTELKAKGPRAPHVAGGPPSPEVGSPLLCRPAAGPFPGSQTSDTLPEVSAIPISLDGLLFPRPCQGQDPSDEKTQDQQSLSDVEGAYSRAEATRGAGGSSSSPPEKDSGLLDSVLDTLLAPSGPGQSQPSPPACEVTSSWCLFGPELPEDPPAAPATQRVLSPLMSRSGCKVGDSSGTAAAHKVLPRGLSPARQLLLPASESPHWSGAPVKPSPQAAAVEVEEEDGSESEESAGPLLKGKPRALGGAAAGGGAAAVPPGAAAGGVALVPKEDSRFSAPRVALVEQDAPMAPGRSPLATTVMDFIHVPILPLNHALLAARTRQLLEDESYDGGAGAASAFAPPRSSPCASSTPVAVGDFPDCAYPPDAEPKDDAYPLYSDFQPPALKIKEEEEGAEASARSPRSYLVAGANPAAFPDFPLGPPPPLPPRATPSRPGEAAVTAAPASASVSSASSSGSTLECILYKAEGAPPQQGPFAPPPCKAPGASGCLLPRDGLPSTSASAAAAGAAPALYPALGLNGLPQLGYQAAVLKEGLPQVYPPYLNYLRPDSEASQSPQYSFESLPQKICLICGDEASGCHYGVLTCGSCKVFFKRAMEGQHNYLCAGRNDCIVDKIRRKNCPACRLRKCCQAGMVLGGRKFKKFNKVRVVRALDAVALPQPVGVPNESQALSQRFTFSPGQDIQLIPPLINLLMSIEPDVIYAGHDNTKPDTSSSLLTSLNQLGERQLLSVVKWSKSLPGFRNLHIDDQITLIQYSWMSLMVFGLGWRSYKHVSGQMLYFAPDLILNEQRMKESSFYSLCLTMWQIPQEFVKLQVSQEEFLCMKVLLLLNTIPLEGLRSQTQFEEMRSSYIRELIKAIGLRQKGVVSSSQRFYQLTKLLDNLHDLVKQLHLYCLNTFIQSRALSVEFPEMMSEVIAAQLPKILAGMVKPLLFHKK

Test [11] shares this target. Briefly: qHTS assay to identify small molecule antagonists of the progesterone receptor (PR) signaling pathway (AID 1346795; active = well fitted inhibition curve with a large enough effect in the signal ratio in the repeat runs, not every such curve was filed as active; the % refers to the signal ratio; note: potency is the fitted concentration of half-maximal effect). The gist of the method:
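Beta-lactamase reporter, HEK293T PR-UAS-bla line; 2% charcoal-stripped FBS; 6 hr pre-incubation, 37C/5% CO2. Compound + R5020 1 nM final, 16 hr. LiveBLAzer B/G FRET substrate, 2 hr RT; fluorescence intensity read.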

A short description of test [12]: qHTS assay to identify small molecule antagonists of the progesterone receptor (PR) signaling pathway - cell viability counter screen (AID 1346798; active = well fitted curve in the direction sought with a large enough effect in the repeat runs; an effect the other way counts as inactive or inconclusive; note: nearly all actives have a fitted effect of over 50% in size; note: potency is the fitted concentration of half-maximal effect; for activity change, negative = cytotoxicity: series mostly up to about 92 µM). The gist of the method:
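Luminescence readout (CellTiter-Glo, 30 min, RT) of viability in PR-UAS-bla HEK293T cells exposed to compound and R5020 agonist for 16 hr at 37C, 5% CO2; run in the same wells as the beta-lactamase reporter read.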

Test [13] can be described thus: qHTS assay to identify small molecule agonists of the progesterone receptor (PR) signaling pathway - cell viability counter screen (AID 1346799). Note: nearly all actives have a fitted effect of over 45% in size. Note: potency is the fitted concentration of half-maximal effect. An outline of the steps: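 HEK293T PR-UAS-bla, 3,000 cells/well, 2% charcoal-stripped FBS; 6 h settle, compound 16 h at 37C/5% CO2; LiveBLAzer 2 h RT, then CellTiter-Glo 30 min RT, luminescence read.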
Test [14] is described as follows: qHTS assay to identify small molecule antagonists of the TGF-beta/Smad signaling pathway - cell viability counter screen (AID 1346824; active = well fitted curve in the direction sought with a large enough effect in the repeat runs; an effect the other way counts as inactive or inconclusive; note: nearly all actives have a fitted effect of over 50% in size). The gist of the method: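 Cytotoxicity counter-screen run in the same wells as the beta-lactamase Smad reporter read: CellTiter-Glo luminescence after 30 min at room temperature. HEK 293T SBE-bla cells had 5 hr compound exposure at 37 C with TGF-beta1 (0.25 ng/mL stock).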

The nature of test [15]: qHTS assay to identify small molecule agonists of the TGF-beta/Smad signaling pathway - cell viability counter screen (AID 1346829; active = well fitted curve in the direction sought with a large enough effect in the repeat runs; an effect the other way counts as inactive or inconclusive; note: top concentration of the series differs between compounds; nearly all actives have a fitted effect of over 45% in size). An outline of the steps: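 After overnight seating at 37 C and 5% CO2, reporter cells got compounds for 5 hr and FRET substrate for 2 hr; cell viability then came from CellTiter-Glo luminescence.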
The nature of test [16]: qHTS assay to identify small molecule agonists of the TGF-beta/Smad signaling pathway (AID 1346859; active = well fitted activation curve with a large enough effect in the signal ratio in the repeat runs, not every such curve was filed as active; the % refers to the signal ratio; note: series mostly up to about 77 µM). An outline of the steps:
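Read-out: fluorescence at 460 and 530 nm (405 nm excitation) after a 2 hr room-temperature incubation with beta-lactamase FRET substrate. SBE-bla HEK 293T cells had been treated with test compounds for 5 hr at 37 C.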

For test [17], the target named is Thyrotropin-releasing hormone receptor (Homo sapiens) (UniProt P34981). Briefly: qHTS assay to identify small molecule antagonists of the thyrotropin-releasing hormone receptor (TRHR) signaling pathway (AID 1346877; active = well fitted inhibition curve with a large enough effect in the repeat runs, not every such curve was filed as active; note: series mostly up to about 51 µM). The gist of the method:
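Intracellular calcium fluorescence, read kinetically every second over 3 min, reports TRH-evoked signalling in HEK293 cells carrying TRHR. Test compounds were added 5 min ahead of a 1 nM TRH challenge.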

The target is the same in test [18]. Briefly: qHTS assay to identify small molecule agonists of the thyrotropin-releasing hormone receptor (TRHR) signaling pathway (AID 1346891).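 Note: HEK293 cells expressing TRHR with calcium dye readout; series mostly up to about 58 µM.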 The gist of the method:
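HEK293/TRHR cells, 1500 per well, 18 h 37 °C; Ca dye 2 h 37 °C; pin-tool compound addition (agonist mode); kinetic fluorescence 3 min, 1 s reads; 15 concentrations, triplicate.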

Test [19] is described as follows: qHTS assay to identify small molecule agonists of the estrogen receptor alpha (ER-alpha) signaling pathway in the presence of an antagonist - cell viability counter screen (AID 1259386; active = well fitted curve in the direction sought with a large enough effect in the repeat runs; an effect the other way counts as inactive or inconclusive;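 note: series mostly up to about 92 µM; cells exposed to compounds for 22 h at 37 °C before the viability read; nearly all actives have a fitted effect of over 30% in size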). The gist of the method:
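VM7Luc4E2, stripped-serum pre-culture 5 d; 24hr plating; +ICI-182,780 10.0nM final; cpds 15 conc, 22hr, 37C/5% CO2; CellTiter-Fluor added at 21hr, fluorescence 1hr later.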

Test [20] has as its target Androgen receptor (Homo sapiens) (UniProt P10275). Briefly: qHTS assay to identify small molecule agonists of the androgen receptor (AR) signaling pathway in the presence of an antagonist (AID 1259381). Note: nearly all actives have a fitted effect of over 15% in size. An outline of the steps: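 MDA-kb2 cells, 3,000/well, rested 5hr at 37C/0% CO2 → nilutamide 3.0uM final or buffer → compounds, 15 conc. → 16hr at 37C → ONE-Glo, 30min RT → luminescence.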

Where “and” joins values, the source holds several entries; their conditions need not be identical. Identical values can stand only once. Inconclusive results are not listed. Where a structure was tested more than once in an assay, its records may differ in their call. Calls of active or inactive are those of the source. Unless noted, calls come from the whole dose curve.
% is set by controls: 0 for no effect and ±100 for the full control effect.

Thyrotropin-releasing hormone receptor (Homo sapiens), sequence (P34981 whole entry, looked up): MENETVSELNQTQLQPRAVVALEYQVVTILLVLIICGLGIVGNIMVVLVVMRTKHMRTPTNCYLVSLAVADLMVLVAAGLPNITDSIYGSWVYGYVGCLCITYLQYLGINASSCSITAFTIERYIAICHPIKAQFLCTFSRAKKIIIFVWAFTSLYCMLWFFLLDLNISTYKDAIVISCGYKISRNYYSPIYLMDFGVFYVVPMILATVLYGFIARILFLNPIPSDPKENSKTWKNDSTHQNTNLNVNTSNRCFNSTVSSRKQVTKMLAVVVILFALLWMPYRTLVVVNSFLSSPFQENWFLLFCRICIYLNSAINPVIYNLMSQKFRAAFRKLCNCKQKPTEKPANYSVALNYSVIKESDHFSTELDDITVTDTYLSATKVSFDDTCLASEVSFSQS
Thyrotropin receptor (Homo sapiens), sequence (P16473 whole entry, looked up): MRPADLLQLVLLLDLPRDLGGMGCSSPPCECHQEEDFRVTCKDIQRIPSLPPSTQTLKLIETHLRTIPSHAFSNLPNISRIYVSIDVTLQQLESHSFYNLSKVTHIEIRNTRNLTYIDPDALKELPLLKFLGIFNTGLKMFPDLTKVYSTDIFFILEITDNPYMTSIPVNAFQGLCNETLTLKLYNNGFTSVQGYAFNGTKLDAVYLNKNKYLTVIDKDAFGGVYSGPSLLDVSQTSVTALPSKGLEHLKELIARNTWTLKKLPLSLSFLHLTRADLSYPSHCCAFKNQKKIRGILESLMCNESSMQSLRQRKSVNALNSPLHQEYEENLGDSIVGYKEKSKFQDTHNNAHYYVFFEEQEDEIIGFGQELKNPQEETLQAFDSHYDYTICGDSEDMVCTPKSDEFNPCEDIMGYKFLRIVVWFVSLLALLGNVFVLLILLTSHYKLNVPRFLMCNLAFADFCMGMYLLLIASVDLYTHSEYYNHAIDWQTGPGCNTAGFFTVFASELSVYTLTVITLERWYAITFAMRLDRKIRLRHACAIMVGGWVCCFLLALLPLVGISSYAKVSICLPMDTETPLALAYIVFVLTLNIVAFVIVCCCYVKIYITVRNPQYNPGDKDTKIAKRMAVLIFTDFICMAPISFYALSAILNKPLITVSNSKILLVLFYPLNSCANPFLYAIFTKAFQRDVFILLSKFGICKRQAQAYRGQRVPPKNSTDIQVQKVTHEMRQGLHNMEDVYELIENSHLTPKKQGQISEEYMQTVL
Androgen receptor (Homo sapiens), sequence (P10275 whole entry, looked up): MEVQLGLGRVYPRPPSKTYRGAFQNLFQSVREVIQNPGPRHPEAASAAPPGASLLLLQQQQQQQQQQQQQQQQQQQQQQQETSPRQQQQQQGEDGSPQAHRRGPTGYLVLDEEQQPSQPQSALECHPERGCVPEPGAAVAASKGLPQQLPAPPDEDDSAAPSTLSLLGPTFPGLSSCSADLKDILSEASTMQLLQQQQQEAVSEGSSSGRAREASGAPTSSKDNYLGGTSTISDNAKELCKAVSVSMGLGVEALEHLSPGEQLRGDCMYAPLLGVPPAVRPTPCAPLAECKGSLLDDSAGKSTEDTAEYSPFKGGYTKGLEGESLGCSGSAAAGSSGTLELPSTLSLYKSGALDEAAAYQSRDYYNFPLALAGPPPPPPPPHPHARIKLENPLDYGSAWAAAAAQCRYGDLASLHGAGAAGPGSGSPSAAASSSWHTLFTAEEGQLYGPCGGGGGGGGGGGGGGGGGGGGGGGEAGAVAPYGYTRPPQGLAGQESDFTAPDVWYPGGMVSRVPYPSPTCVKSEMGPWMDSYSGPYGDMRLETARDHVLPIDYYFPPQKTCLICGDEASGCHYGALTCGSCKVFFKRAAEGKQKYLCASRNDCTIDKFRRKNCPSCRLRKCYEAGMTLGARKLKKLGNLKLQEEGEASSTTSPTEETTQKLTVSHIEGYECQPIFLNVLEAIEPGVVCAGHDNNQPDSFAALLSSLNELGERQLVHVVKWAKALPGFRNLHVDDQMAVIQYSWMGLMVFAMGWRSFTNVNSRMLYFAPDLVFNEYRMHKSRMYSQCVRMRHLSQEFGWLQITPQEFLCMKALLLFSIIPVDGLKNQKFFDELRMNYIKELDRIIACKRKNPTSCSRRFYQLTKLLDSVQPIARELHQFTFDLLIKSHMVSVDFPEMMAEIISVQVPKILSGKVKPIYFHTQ

As to `COC(=O)C(C)Oc1ccc(Oc2ncc(C(F)(F)F)cc2Cl)cc1` (stereo not drawn), the Potency result in [1] was “inactive and 30.6 µM (active)”. Further, the Potency result in test [2], in test [3], in [4], in test [5], in test [6] and in test [7] was “inactive” throughout. For the same molecule, the Potency entry in test [8], in test [9], in [10], in test [11], in test [12] and in [13] was “inactive” throughout. For the same molecule, the Potency entry in [14], in test [15], in [17] and in test [18] was “inactive” throughout. For the same molecule, in test [16], the result was inactive.

`CNC[C@H](O)c1ccc(O)c(O)c1`: the Potency is 17.2 µM (active) in test [1]; 1.66 µM (active) and 111 nM (active) in test [8]; 4.33 µM (active) in test [10]. Further, the activity change, negative = inhibition in test [1] was -2.86% [at 19 µM] (inactive). For the same molecule, the Potency result in [4], in test [5], in test [6], in [7], in test [9] and in test [11] was “inactive” throughout. The Potency entry in [12], in test [13], in test [14], in test [15], in test [17] and in test [18] was “inactive” each time. In addition, the activity change, negative = cytotoxicity in test [19] was -2.01% [at 19 µM] (inactive). Besides, the activation in test [10] is -0.635% [at 19 µM] (inactive). Also, in test [16], the molecule was called inactive.

`CC(=O)OC(C)C`: the Potency entry in [1], in [2], in test [3], in [4], in test [5] and in test [6] was “inactive” in each case. The Potency result in [7], in test [8], in test [9], in test [19], in [10] and in test [11] was “inactive” throughout. The Potency entry in [12], in test [13], in [14], in test [15], in [17] and in test [18] was “inactive” throughout. Further, the result in test [16] was inactive.

As to `CN(Cc1cnc2nc(N)nc(N)c2n1)c1ccc(C(=O)N[C@@H](CCC(=O)O)C(=O)O)cc1`, the Potency result in test [1], in [2], in test [3], in test [4], in test [20] and in test [7] was “inactive” in each case. The Potency result in test [8], in [9], in [19], in test [10], in test [12] and in test [13] was “inactive” throughout. In addition, the Potency in test [5] was 172 nM (active) and 133 nM (active); in test [11] it was 133 nM (active). Moreover, the molecule was called inactive in test [16].

Take `Cc1ccc(S(=O)(=O)O)cc1C`: the Potency entry in [1], in test [4], in [5], in test [6], in test [7] and in test [8] was “inactive” in each case. In addition, the Potency result in [9], in test [19], in test [10], in test [11], in test [12] and in test [13] was “inactive” in each case. In addition, the Potency entry in [14], in test [15], in test [17] and in test [18] was “inactive” in each case. The result in test [16] was inactive.

Take `CC(C)[N+](C)(CCOC(=O)C1c2ccccc2Oc2ccccc21)C(C)C`: the Potency entry in test [1], in [4], in [5], in [6], in test [7] and in test [8] was “inactive” in each case. The Potency result in test [9], in [19], in [10], in [11], in test [12] and in [13] was “inactive” throughout. In addition, the Potency entry in test [14], in test [15], in test [17] and in [18] was “inactive” throughout. Also, in test [16], the molecule was called inactive.

Turning to `CN(C)CCCN1c2ccccc2Sc2ccc(Cl)cc21`, the Potency is 13.7 µM (active) and inactive in test [1]; 30.6 µM (active) and 21.1 µM (active) in test [3]; 61.1 µM (active) in test [4]; 19.3 µM (active) and 16.8 µM (active) in [5]; 27.3 µM (active) and 18.8 µM (active) in test [6]; 26.6 µM (active) in test [9]. The Potency was 43.3 µM (active) and 21.1 µM (active) in test [11]; 27.3 µM (active) and 29.8 µM (active) in test [12]; 30.6 µM (active) and 23.7 µM (active) in test [13]. In addition, the Potency result in test [2], in test [8], in test [19], in test [10], in test [14] and in [15] was “inactive” throughout. Moreover, the Potency result in test [17] and in test [18] was “inactive” in each case. Moreover, the call in test [16] was inactive.
